# High-throughput results deposited in PubChem by several laboratories.
# The list is not random: actives were taken first. Their share in the collection is about 0.44%.
# RmlC RmlD mix = mixture blocks RmlC and RmlD coupled enzyme activity. 110,000 compounds, 0.39% hits. inhibition, % at 5.5 µM. RmlC/RmlD coupled enzyme inhibition, 384-well mixture HTS; in the data active = inhibition above about 30%, passing the limit was not always enough
# YopH inh = inhibitors of Yersinia enterocolitica YopH tyrosine phosphatase | inhibition, % (concentration not given with the values) | fluorescence Ex485/Em525 | 140,000 compounds, 0.16% hits; in the data active = inhibition above about 50%
# Active calls of the source: *; nt = no result given.
SMILES,RmlC RmlD mix,YopH inh
COc1cccc(-c2nc(CS(=O)(=O)CC(=O)N3CCN(C)CC3)c(C)o2)c1,3.8,-8.8
CC(=O)C[C@H]1c2cc(F)ccc2S(=O)(=O)N1c1ccc(N(C)C)cc1,-12.7,nt
Cc1ccc(S(=O)(=O)/N=C2/C=C(Sc3ncn[nH]3)C(=O)c3ccccc32)c(C)c1,nt,101.2*
CCCNc1nc2c(c(=O)[nH]c(=O)n2C)n1Cc1ccc(F)cc1,3.7,60.1*
CCN1c2ccccc2N(C)C1(C)c1ccccc1 (centres undefined),nt,92.2*
O=C(CSc1cn(Cc2ccccc2)c2ccccc12)NCc1ccc(F)cc1,-6.2,-11.9
CCN1CCN(CCCOc2ccc(-c3ccccc3)cc2)CC1,6.1,54.8*
CCOc1ccccc1NC(=O)N1CCC(C(=O)c2ccc(F)cc2)CC1,-5.6,-18.0
OCC1(O)OC[C@@H](O)[C@H]1O (some centres undefined),6.0,nt
COc1ccc2c(c1)CCc1c(C(=O)N3CCCCCC3)noc1-2,-12.3,-39.3
COC/C=C/C1=CC2=CC(=O)C(C)(OC(=O)c3cnc4ccccc4n3)C(=O)C2=CO1 (centres undefined),-11.1,nt
Cc1cc(OC(=O)c2ccco2)c2c3c(c(=O)oc2c1)CCC3,-128.7,-11.0
CC[C@@H](C)C(N)c1cn([C@@H](CCC(=O)O)C(=O)N2CCNCC2)nn1 (some centres undefined),-9.5,nt
O=S(=O)(c1ccccc1)n1ccc2cccnc21,-4.3,-10.5
CCCCCCc1nc2ccccc2c(=O)n1NC(=O)c1c(O)c2c(n(CC(C)C)c1=O)CCCC2,-11.7,4.9
O=C(NCc1ccccc1)C1CCCN1S(=O)(=O)c1cccc2cccnc12 (centres undefined),18.9,80.2*
Cc1csc(NC(=O)c2cc3c(s2)-c2ccccc2OC3)n1,-9.1,-2.1
CC(=O)NC1=C(NC2CCS(=O)(=O)C2)C(=O)c2ccccc2C1=O (centres undefined),nt,-3.5
CC(C)(C)[C@H]1C=C(C(=O)NCc2nc3ccccc3[nH]2)O[C@@H](OCc2ccc(CO)cc2)C1,-0.3,nt
O=C(COC(=O)CCS(=O)(=O)c1ccc(Cl)cc1)NCCc1ccc(Cl)cc1Cl,nt,-25.1
CCNc1nc2c(c(=O)[nH]c(=O)n2C)n1Cc1ccc(F)cc1,-5.8,-13.7
CN1C(=O)N(C)C2(c3ccccc3)NC(=O)NC12c1ccccc1 (centres undefined),-7.9,-25.8
O=C(c1ccco1)N1CCN(CC(=O)N2CCCc3c2c(=O)oc2ccc(O)cc32)CC1,17.3,52.6*
CC1CN(S(=O)(=O)c2cccc(C(=O)OCc3cc(=O)oc4cc(O)ccc34)c2)CC(C)O1 (centres undefined),82.4*,1.3
Cc1c(Br)c(=O)oc2c(Br)c(O)c(O)cc12,nt,-6.9
SMILES,RmlC RmlD mix,YopH inh
CC(=O)c1cc2c(O)c(O)ccc2o1,-3.7,6.2
COC(=O)c1nn(-c2ccc3c(c2)OCO3)cc1O,-1.5,-14.5
COc1ccc(-c2nc(C#N)c(NC(C)c3ccccc3)o2)cc1OC (centres undefined),nt,-6.8
Cc1ccc(NC2=C(NCCO)C(=O)c3ccccc3C2=O)cc1,nt,89.1*
CC(=O)Nc1ccc(-c2nnc(SCC(=O)n3c4c(c5ccccc53)CCCC4)n2C)cc1,-4.8,75.3*
C/C(=N\OCC(=O)Nc1ccc2c(c1)OCCO2)c1ccc2c(c1)OCCO2,nt,-15.0
CC(C)C(NC(=O)CSCc1ccc([N+](=O)[O-])cc1)C(C)C,nt,-19.4
CCOc1cc(NC(=S)NCCCN2CCOCC2)c(OCC)cc1NC(=O)C1CC1,nt,-11.6
N[C@@H](C(=O)N[C@@H]1C(=O)N2C(C(=O)O)=C(Cl)CS[C@H]12)c1ccccc1,-8.9,97.1*
CCN(Cc1ccncc1)C(=O)C1CCN(S(=O)(=O)c2cccs2)CC1,-10.2,-6.7
Cc1noc(NS(=O)(=O)c2ccc(NC(=O)CCCOc3ccc(Cl)cc3Cl)cc2)c1C,5.2,92.2*
Cc1cc(=O)[nH]c2c(C)c(N)ccc12,58.7*,-14.2
O=C(NCc1ccccn1)C1(C(F)(F)F)C/C(=C\CCO)CCCO1 (centres undefined),9.8,nt
COC(=O)CCC(=O)Oc1ccc(OC(=O)CCC(=O)OC)cc1,nt,59.1*
CC1=C[C@H]2OC(=O)[C@@H](C)[C@H]2C[C@@H]2[C@H]1C[C@@H](O)[C@@]2(C)O,15.9,nt
COc1ccccc1N1C(C)=CC(=C(C#N)c2nc3ccccc3s2)C=C1C,nt,70.0*
Cc1cc(NCCN2CCOCC2)n2nc(C)c(-c3ccccc3)c2n1,29.7,2.9
Cc1ccc(-c2cc(=O)[nH]c3ccccc23)cc1,14.7,-42.8
Cc1ccc(S(=O)(=O)N2CCCC(C(=O)NCc3ccco3)C2)cc1Cl (centres undefined),-7.7,56.2*
Cc1cccn2c(=O)c(C=Nc3ccc(Cl)cc3)c(NCCO)nc12,1.2,-32.9
Cc1nc(NC(=O)/C=C/c2ccccc2)n[nH]1,nt,-21.5
CC(C)C(=O)NCCc1nc(-c2ccccc2Cl)no1,12.6,nt
COc1ccc(-c2nc(C#N)c(NCC3CCCO3)o2)cc1OC (centres undefined),42.0*,7.2
Nc1cccc(C2=Nc3cccc4cccc(c34)N2)c1,nt,62.1*
CC(C)(C)OC(=O)N[C@@H](Cc1ccccc1)[C@H](O)c1ccco1,3.0,nt
SMILES,RmlC RmlD mix,YopH inh
CCSc1nc2[nH]ncc2c(=O)[nH]1,nt,-25.3
C#CCn1cc(C=C2C(=O)c3ccccc3C2=O)c2ccccc21,nt,50.8*
Cc1cc(C)c(NC(=O)CSc2nnc(SCC(=O)Nc3c(C)cc(C)cc3C)n2N)c(C)c1,-10.0,-16.1
CCCCCCCC1=CC2=CC(=O)C(C)(OC(C)=O)C(=O)C2=CN1CCc1ccccc1 (centres undefined),nt,50.4*
CCOC(=O)C1=C(C)N[C@@]2(O)c3ccccc3C(=O)[C@@]12O,-21.1,34.7
CCC(=O)N1Cc2ccccc2-c2ccccc2C1=O,6.4,51.6*
CCn1nc(-c2ccccc2)nc2c(=O)n(C)c(=O)nc1-2,2.4,101.5*
O=C(CSc1ncn[nH]1)c1ccc2c(c1)OCCO2,-16.1,-17.8
CN1CCc2c(sc3c2C(=O)NC(c2cccc(OC(=O)c4cccs4)c2)N3)C1 (centres undefined),nt,72.1*
CCCCOC(=O)Nc1cccc(Cl)c1C,1.9,-7.3
CCCCCCCC(=O)NC(Nc1ccc(S(N)(=O)=O)cc1)C(Cl)(Cl)Cl (centres undefined),-12.2,-31.3
C=CCn1c(SCC(=O)NC(=O)c2cccc([N+](=O)[O-])c2)nnc1-c1ccccc1F,nt,-42.7
N#CC1=C(N)OC2=C(C(=O)CCC2)[C@]12C(=O)N(CC(N)=O)c1ccccc12,13.1,-50.3
COc1ccc(F)cc1CN1CCN(c2cc(C)nc3c4c(C)cc(C)nc4nn23)CC1,50.5*,-38.6
COC(=O)Cc1c(C)c2ccc(OCc3nn[nH]n3)cc2oc1=O,30.8,8.3
NC(=O)CC(NC(=O)Cc1cccc2ccccc12)c1ccc(NCCc2ccccc2F)c([N+](=O)[O-])c1 (centres undefined),-3.3,nt
COc1cc(-c2nc3cnccn3c2Nc2ccc(C)cc2)ccc1O,0.1,-23.3
O=c1[nH]c2ccccc2n1CCCSc1cnc2ccccc2n1,17.8,19.3
CCO/C=C1\C(=O)N(c2ccccc2)C(=O)c2ccccc21,186.0*,89.1*
C/C=C1\COC(C(=O)NCc2ccccc2)(C(F)(F)F)C=C1C=C(C)C (centres undefined),7.8,nt
O=C(NCC1CC1)c1onc(CSc2ccncc2)c1C(=O)NCC1CC1,-11.9,nt
COc1ccc(-n2nc3ccccc3n2)cc1,10.7,50.2*
